Source: PubChem BioAssay (NCI)
The panel holds about 83,000 compounds, 20% with a hit somewhere; the sample as a whole holds those more often.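 Treatment: one concentration, 48 hours, 96-well format. Scoring: percent growth, with anything below 10 considered active.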 Values without a mark were called inactive. Calls of active or inactive are those of the source.

How the values were obtained:
Test in all cases: NCI-60 one-dose screen, 48 h (100 = growth as untreated, 0 = no growth, -100 = all killed)
Conditions in all cases: 10 µM unless noted
EKVX NSCLC = test system: EKVX NSCLC
SN12C renal = test system: SN12C renal
UO-31 renal = test system: UO-31 renal
ACHN renal = test system: ACHN renal
CAKI-1 renal = test system: CAKI-1 renal
A498 renal = test system: A498 renal
CCRF-CEM leukemia = test system: CCRF-CEM leukemia
MOLT-4 leukemia = test system: MOLT-4 leukemia
SR leukemia = test system: SR leukemia
RPMI-8226 leukemia = test system: RPMI-8226 leukemia
OVCAR-8 ovarian = test system: OVCAR-8 ovarian
OVCAR-4 ovarian = test system: OVCAR-4 ovarian
IGROV1 ovarian = test system: IGROV1 ovarian
OVCAR-3 ovarian = test system: OVCAR-3 ovarian
HS 578T breast = test system: HS 578T breast
T-47D breast = test system: T-47D breast
OVCAR-5 ovarian = test system: OVCAR-5 ovarian
SK-OV-3 ovarian = test system: SK-OV-3 ovarian
NCI/ADR-RES ovarian = test system: NCI/ADR-RES ovarian

| Structure (SMILES) | growth (EKVX NSCLC) | growth (SN12C renal) | growth (UO-31 renal) | growth (ACHN renal) | growth (CAKI-1 renal) | growth (A498 renal) | growth (CCRF-CEM leukemia) [%] | growth (MOLT-4 leukemia) [%] | growth (SR leukemia) [%] | growth (RPMI-8226 leukemia) | growth (OVCAR-8 ovarian) | growth (OVCAR-4 ovarian) | growth (IGROV1 ovarian) [%] | growth (OVCAR-3 ovarian) | growth (HS 578T breast) | growth (T-47D breast) | growth (OVCAR-5 ovarian) [%] | growth (SK-OV-3 ovarian) | growth (NCI/ADR-RES ovarian) |
| --- | --- | --- | --- | --- | --- | --- | --- | --- | --- | --- | --- | --- | --- | --- | --- | --- | --- | --- | --- |
| CCOC(=O)c1c(NC(=O)c2cccc(C(F)(F)F)c2)sc2cc(O)ccc12 | 84.8% | 89.4% | 60.1% | 93.4% | 96.7% | 77.1% | 63.5 | 81.6 | 101 | 73.9% | 105% | 104% | 75.7 | 98.6% | 88.1% | 64% |  |  |  |
| COc1ccc(-c2csc(N/N=C/c3c(-c4ccc(S(C)(=O)=O)cc4)nc4ccccn34)n2)cc1 | 106% | 105% | 87% | 102% | 93.4% |  | 94.2 | 92.4 | 94.5 | 91.4% | 103% | 105% | 115 | 124% | 118% | 87.8% | 108 | 136% | 110% |
| O=C1Nc2cc(Cl)ccc2/C1=C\c1ccc(OCc2ccc(Br)cc2F)cc1 | -18.9% (active) | -70.1% (active) | -68.7% (active) | -83% (active) | -77.1% (active) | -75.8% (active) | 12.9 | 22.7 | 27.4 | -24.3% (active) | -36.7% (active) | -54.3% (active) |  | -64.7% (active) | -26.1% (active) | -23.9% (active) |  | -36.9% (active) | -0.106% (active) |
| CN(C)c1ccc(/C=C2\Cc3c(F)ccc(Br)c3C2=O)cc1 | 80.5% | 98.2% | 77% | 84.8% | 82% |  | 94.2 | 97.7 | 76 | 93.1% | 96.5% | 35.9% | 56.5 |  | 92.2% | 54.2% |  | 97.7% | 91% |
| COC(=O)C(Cc1ccccc1)NS(=O)(=O)/N=C1\NC(=O)NC1=C(Cl)Cl (stereo unspecified) | 104% | 96.8% | 81.3% | 98.1% | 100% |  | 37.8 | 79.3 | 82.9 | 4.3% (active) | 102% | 112% | 101 |  | 100% | 68.4% | 115 | 108% | 106% |
| O=C(N/N=C/c1ccco1)c1[nH]c2ccc(Br)cc2c1-c1ccccc1 | 37.9% | 38.1% | 38.6% | 29.3% | 30.3% |  | 15.6 | 15.8 | 11.2 | 8.9% (active) | 5.2% (active) | 58.5% | 18.5 | 21.5% | 31.6% | 60.7% |  | 36.1% | 20.5% |
| COc1cccc(OC)c1-c1nnn(C)c1C(=S)N1CCN(c2ccc([N+](=O)[O-])cc2Cl)CC1 | 83.6% | 93.6% | 58.7% | 92.2% | 78.9% |  | 91.7 | 78 | 87.1 | 77.5% | 95.4% | 91.9% |  | 112% | 95% | 101% |  | 110% | 93.6% |
| O=C(O)CCCCCN1C(=O)/C(=C/c2ccc(O)c(O)c2)SC1=S | 97% | 98.5% | 90.4% | 109% | 102% |  | 105 | 106 | 107 | 111% | 103% | 101% |  | 108% | 99.6% | 98% | 108 | 124% | 104% |
| CCN1C(=S)N(c2ccccc2)C2NC(=O)N(/N=C/C=C/c3ccccc3OC)C21 (stereo unspecified) | 89.7% | 87.5% | 90.4% | 80.1% | 72.6% |  | 92.3 | 101 | 40.9 | 92.6% | 73.1% | 81.1% | 92.1 |  | 78.7% | 93.3% | 97.7 | 115% | 99.4% |
